The source of these data is PMC10726135, “HNF4α isoforms regulate the circadian balance between carbohydrate and lipid metabolism in the liver”.

The full ranking holds about 18,000 sequences; the median of “log2 normalized intensity” is about 0.36, and the highest 2% start at about 7.3. Shown is part of a subset that was picked to be rich in the highest values.

In the assay the target is T1, HNF4alpha8 (COS-7 nuclear extract) (Homo sapiens, UniProt P41235-5 1-452).
T1 sequence: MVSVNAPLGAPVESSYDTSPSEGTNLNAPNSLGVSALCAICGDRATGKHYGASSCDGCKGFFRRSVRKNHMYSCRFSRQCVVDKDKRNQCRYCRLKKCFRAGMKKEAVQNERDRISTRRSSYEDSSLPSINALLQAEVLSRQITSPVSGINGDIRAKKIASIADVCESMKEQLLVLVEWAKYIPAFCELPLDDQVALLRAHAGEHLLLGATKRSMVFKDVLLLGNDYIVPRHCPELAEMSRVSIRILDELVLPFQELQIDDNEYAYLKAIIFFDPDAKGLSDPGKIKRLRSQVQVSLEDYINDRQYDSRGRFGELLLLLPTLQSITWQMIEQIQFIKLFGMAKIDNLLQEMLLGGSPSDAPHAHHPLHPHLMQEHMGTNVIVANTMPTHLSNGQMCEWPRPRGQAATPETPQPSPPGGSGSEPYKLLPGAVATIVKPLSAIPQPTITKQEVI
Kind of assay: protein-binding microarray; COS-7 nuclear extract on double-stranded Agilent 4x180k PBM; binding buffer, salt, pH and temperature not given in the material; high values mean tight binding. The following applies: chain copies: 2; label: 3' end of strand 1 on the slide; dsDNA, one strand shown. Put shortly: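 The binding signal is Agilent software's gProcessedSignal after background correction and normalization. Arrays were a custom Agilent SurePrint G3 4x180k design of double-stranded ~60-nt oligonucleotides with ~44,000 test sequences in quadruplicate, probed with nuclear extracts of COS-7 cells transiently expressing a human HNF4α isoform. Scans were made at 2-µm resolution on an Agilent G2565CA scanner.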
Take “TAATTGCCCTTTGCCCTTTGCCCAACCCTCGCCTAGGGAGATTAGAGTATCGGTCGA”: the binding signal turned out to be 7.74 log2 normalized intensity. Consider “GAACTGAAAGAGACCTTTGACATCACCTAAGCCTAGGGAGATTAGAGTATCGGTCGA”, for which the binding signal was 2.77 log2 normalized intensity. As to “CACAGCTCGACCTTTGACCTTCGGCTTCCCGCCTAGGGAGATTAGAGTATCGGTCGA”, the binding signal turned out to be 9.06 log2 normalized intensity. “ACCGGCAGAGAGAAGCCACTGCGACCTTTGGCCTAGGGAGATTAGAGTATCGGTCGA”: the binding signal was 5.59 log2 normalized intensity.

As to “CAGGTATTTGCTCTGTGATAGCCTTTTACCGCCTAGGGAGATTAGAGTATCGGTCGA”, the binding signal was determined as 1.5 log2 normalized intensity.

“GGCCAGATAAAGCAGGTTGTACCTTGACCCGCCTAGGGAGATTAGAGTATCGGTCGA”: the binding signal was found to be 9.73 log2 normalized intensity. In the case of “AAAGACTTGCTCATTGATGAGTGACCTTTGGCCTAGGGAGATTAGAGTATCGGTCGA”, the binding signal turned out to be 7 log2 normalized intensity. As to “ACAGCAGTGGACTTTGACCTTGGCACTGAAGCCTAGGGAGATTAGAGTATCGGTCGA”, the binding signal came out at 9.68 log2 normalized intensity. As for “TTAGCTATCAGTGTTGACCTCTGGACCTCAGCCTAGGGAGATTAGAGTATCGGTCGA”, the figure is 7.79 log2 normalized intensity; as for “ACCAAAACCAAGATAGTGACGGAGGTGACCGCCTAGGGAGATTAGAGTATCGGTCGA”, 1.88 log2 normalized intensity; as for “AAATTATTACTCCCACCGTGTGTGCACTTTGCCTAGGGAGATTAGAGTATCGGTCGA”, 3.9 log2 normalized intensity. “CTGCTGGTTTTTGTCAAAGATAGTTGTAGTGCCTAGGGAGATTAGAGTATCGGTCGA”: the binding signal is 1.62 log2 normalized intensity.

In the case of “TCCTTCTTGCTTAGGATAGGGTCAGTCTTTGCCTAGGGAGATTAGAGTATCGGTCGA”, the binding signal worked out at 2.48 log2 normalized intensity. Take “CAGTGGACTTTGTCCTTCATCTATCTCCTTGCCTAGGGAGATTAGAGTATCGGTCGA”: the binding signal turned out to be 5.95 log2 normalized intensity. As for “CAGTGGGAGACAGGCATTAACCCTTTAGTGGCCTAGGGAGATTAGAGTATCGGTCGA”, the figure is 0.965 log2 normalized intensity; as for “CTGGATGACCTTTGTCCTGGCACAACTGGAGCCTAGGGAGATTAGAGTATCGGTCGA”, 6.78 log2 normalized intensity. As for “GAACTCTGACCTTTGCCCCCAGCCTCTCACGCCTAGGGAGATTAGAGTATCGGTCGA”, the figure is 9.22 log2 normalized intensity; as for “CCTGAAGGGTGTTGTGGAATGTGCTTGGACGCCTAGGGAGATTAGAGTATCGGTCGA”, 2.16 log2 normalized intensity. Take “ATCAAGGATTTTTTCTTGGACTTTGGTCATGCCTAGGGAGATTAGAGTATCGGTCGA”: the binding signal stood at 8.58 log2 normalized intensity.

For the sequence “CTTGGACTTTAACCTTTAGATTACTAGGAAGCCTAGGGAGATTAGAGTATCGGTCGA”, the binding signal was 6.61 log2 normalized intensity. With “AGAGCAAGGGTCAAGGGTCATTTGTTTTTAGCCTAGGGAGATTAGAGTATCGGTCGA” the figure was 6.31 log2 normalized intensity.

For the sequence “AACCTAGCCCCCTTTCCCTTATCTTTGTTAGCCTAGGGAGATTAGAGTATCGGTCGA”, the binding signal was found to be 2.54 log2 normalized intensity. Turning to “AAGACCCAAGGCGTATGAAGCTTTGACCCTGCCTAGGGAGATTAGAGTATCGGTCGA”, the binding signal is 5.29 log2 normalized intensity. Take “GCAAAGTTCAACCCTGAATGTGTGCTGGCCGCCTAGGGAGATTAGAGTATCGGTCGA”: the binding signal worked out at 1.12 log2 normalized intensity. With “CAGTTTGGACTTTGATCCTGATGACTGCAGGCCTAGGGAGATTAGAGTATCGGTCGA” the figure was 8.17 log2 normalized intensity.

As to “CTTCCATATAACCCTTGAACCTTCTTCTTGGCCTAGGGAGATTAGAGTATCGGTCGA”, the binding signal worked out at 4.81 log2 normalized intensity.

In the case of “TGGACATTGGCCCTTTGACCTTTAATCAAGGCCTAGGGAGATTAGAGTATCGGTCGA”, the binding signal turned out to be 7.21 log2 normalized intensity. Take “CATTGATAATTCAGTTTCATTGCACTTTGCGCCTAGGGAGATTAGAGTATCGGTCGA”: the binding signal came to 4.62 log2 normalized intensity. Take “GTTCAAACTTTATTTGATGATGAAGCAACAGCCTAGGGAGATTAGAGTATCGGTCGA”: the binding signal was determined as 0.662 log2 normalized intensity.

As for “AGGCCGGTTGGCCAGGTTCCTCCACCGTCAGCCTAGGGAGATTAGAGTATCGGTCGA”, the binding signal came out at -0.785 log2 normalized intensity. Turning to “GGGCGAGAGAGTTCTATGGGATGACCTTTGGCCTAGGGAGATTAGAGTATCGGTCGA”, the binding signal came to 6.82 log2 normalized intensity. With “CCTACCAGTATGCAATGTTAGTCTGGGAAAGCCTAGGGAGATTAGAGTATCGGTCGA”, the binding signal was determined as -0.0207 log2 normalized intensity.

For the sequence “GAGTTATCTTCCTCCCCCCTTGGCTACATGGCCTAGGGAGATTAGAGTATCGGTCGA”, the binding signal was 4.15 log2 normalized intensity. As for “CTGCCTTTCCCAGATGGATTGATAGACTTAGCCTAGGGAGATTAGAGTATCGGTCGA”, the binding signal was 0.78 log2 normalized intensity.

For “ATGGAGCTGGAGGGCAAAGGTCAGAGGCTGGCCTAGGGAGATTAGAGTATCGGTCGA”, the binding signal was 6.88 log2 normalized intensity. As for “ATGCTTCAAATATTTGGATAATGTGCCCTTGCCTAGGGAGATTAGAGTATCGGTCGA”, the figure is 3.92 log2 normalized intensity. For the sequence “AGAAAACACAGAGATCTGATCAAAGGTCATGCCTAGGGAGATTAGAGTATCGGTCGA”, the binding signal was 6.61 log2 normalized intensity.

For the sequence “CTTTCTATCAGCTCTCCGTGGACTTTGCCCGCCTAGGGAGATTAGAGTATCGGTCGA”, the binding signal turned out to be 9.95 log2 normalized intensity. On to “GAGACTTTGGACTTTGGACTTGGGACTTTCGCCTAGGGAGATTAGAGTATCGGTCGA”, for which the binding signal was found to be 9.81 log2 normalized intensity. As for “CCTGTTTGACCTTCGAACCCTTGCCATTTAGCCTAGGGAGATTAGAGTATCGGTCGA”, the binding signal came to 7.81 log2 normalized intensity. With “TGCTAAGTGCCATGTAATCAAACTGAACTTGCCTAGGGAGATTAGAGTATCGGTCGA” the figure was 2.1 log2 normalized intensity; with “TCCTCTTCCCTACCCCCTGGGAGTAACCTGGCCTAGGGAGATTAGAGTATCGGTCGA”, 3.13 log2 normalized intensity. As to “CCTTTGAGATAGCTATGATTATCCTTATCTGCCTAGGGAGATTAGAGTATCGGTCGA”, the binding signal came out at -0.293 log2 normalized intensity. Take “TTGAATTCCTTCTTCTTCTGGGGACTTCGGGCCTAGGGAGATTAGAGTATCGGTCGA”: the binding signal turned out to be 2.16 log2 normalized intensity. Take “GCATGGCTCAGTCCAAGTCCAAAGGTCTGAGCCTAGGGAGATTAGAGTATCGGTCGA”: the binding signal was 6.28 log2 normalized intensity. In the case of “TTAGGATGACCTTTAGATTCTTACAGGCAAGCCTAGGGAGATTAGAGTATCGGTCGA”, the binding signal was 4.57 log2 normalized intensity. Regarding “TGCATGGATTTCTCAGTTGAGGAATGGGTAGCCTAGGGAGATTAGAGTATCGGTCGA”, the binding signal was 0.827 log2 normalized intensity. In the case of “CTGGGCCCTGCCTGACCTGCCCTTTGTCCCGCCTAGGGAGATTAGAGTATCGGTCGA”, the binding signal turned out to be 6.91 log2 normalized intensity. With “TCAAAGTCCAAATAGCGCTAACTCTATATCGCCTAGGGAGATTAGAGTATCGGTCGA”, the binding signal was determined as 0.779 log2 normalized intensity. With “TGGCGTATGCAGCAGGGCAGCAGCCTGACCGCCTAGGGAGATTAGAGTATCGGTCGA” the figure was 0.823 log2 normalized intensity; with “AAAGCCATCAGCACTGGTTCAAAGTGTAGCGCCTAGGGAGATTAGAGTATCGGTCGA”, 1.25 log2 normalized intensity; with “CCACACAGCACGTAATAGTTCATGAAATGGGCCTAGGGAGATTAGAGTATCGGTCGA”, 0.614 log2 normalized intensity. With “CACTATCACCAGGATGGGCCATGACCTTTAGCCTAGGGAGATTAGAGTATCGGTCGA”, the binding signal amounted to 4.97 log2 normalized intensity. For the sequence “AAGAGCTGAGGAAGTGCTGACCTTTGGTCTGCCTAGGGAGATTAGAGTATCGGTCGA”, the binding signal was found to be 7.88 log2 normalized intensity.
